Source: article PMC7862700, “An all-to-all approach to the identification of sequence-specific readers for epigenetic DNA modifications on cytosine”

Assays:
Test in all cases: DAPPL (digital affinity profiling via proximity ligation, sequencing); 10 mM Tris-HCl pH 7.5, 50 mM NaCl, 1 mM DTT, 4% glycerol, room temperature, 30 min; GST-TFs on glutathione beads, 16-mer random dsDNA library, 0.1% formaldehyde crosslink after washing; high values mean tight binding
Conditions in all cases: protein: recombinant; tags: N-terminal GST; dsDNA, one strand shown
FLI1 = biological target: T1, FLI1 (Homo sapiens, UniProt Q01543 1-452)
T1 sequence: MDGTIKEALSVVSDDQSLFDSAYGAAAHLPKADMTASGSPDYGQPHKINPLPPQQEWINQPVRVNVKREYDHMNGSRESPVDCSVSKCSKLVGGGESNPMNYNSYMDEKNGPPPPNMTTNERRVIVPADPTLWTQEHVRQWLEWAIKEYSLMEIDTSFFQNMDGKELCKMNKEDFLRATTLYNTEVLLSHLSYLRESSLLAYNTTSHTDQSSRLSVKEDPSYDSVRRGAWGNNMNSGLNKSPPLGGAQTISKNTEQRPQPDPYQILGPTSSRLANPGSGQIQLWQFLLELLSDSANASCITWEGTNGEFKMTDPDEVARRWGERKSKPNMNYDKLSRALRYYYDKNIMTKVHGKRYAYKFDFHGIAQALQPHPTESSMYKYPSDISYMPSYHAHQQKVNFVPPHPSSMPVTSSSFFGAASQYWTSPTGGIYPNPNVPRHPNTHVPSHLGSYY
In short: (§1)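 GST fusions of human transcription factors were expressed in yeast and captured with glutathione beads. Once given DNA barcodes and pooled alongside a tag-only sample, they were incubated for 30 min at room temperature with 200 nmole of a random double-stranded 16-mer DNA library in Tris/NaCl/DTT/glycerol buffer, then washed, crosslinked (0.1% formaldehyde), proximity-ligated, PCR-amplified and sequenced on an Illumina NextSeq500. The binding signal of each hexamer is its read frequency for a factor divided by its frequency for the tag-only sample.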

GABPA = biological target: T2, GABPA (Homo sapiens, UniProt Q06546 1-454)
T2 sequence: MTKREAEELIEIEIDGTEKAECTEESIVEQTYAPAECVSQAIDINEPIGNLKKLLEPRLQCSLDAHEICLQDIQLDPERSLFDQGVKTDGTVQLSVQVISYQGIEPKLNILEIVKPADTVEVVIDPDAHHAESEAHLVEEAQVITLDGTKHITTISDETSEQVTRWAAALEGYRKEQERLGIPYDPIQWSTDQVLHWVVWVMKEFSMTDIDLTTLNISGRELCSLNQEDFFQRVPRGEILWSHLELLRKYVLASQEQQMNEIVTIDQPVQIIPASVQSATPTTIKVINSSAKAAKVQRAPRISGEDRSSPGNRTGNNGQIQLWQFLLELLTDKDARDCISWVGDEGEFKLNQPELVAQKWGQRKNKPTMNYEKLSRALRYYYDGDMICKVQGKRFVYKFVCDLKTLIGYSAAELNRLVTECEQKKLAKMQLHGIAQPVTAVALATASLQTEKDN
In short: as §1

EHF = biological target: T3, EHF (Homo sapiens, UniProt Q9NZC4 1-300)
T3 sequence: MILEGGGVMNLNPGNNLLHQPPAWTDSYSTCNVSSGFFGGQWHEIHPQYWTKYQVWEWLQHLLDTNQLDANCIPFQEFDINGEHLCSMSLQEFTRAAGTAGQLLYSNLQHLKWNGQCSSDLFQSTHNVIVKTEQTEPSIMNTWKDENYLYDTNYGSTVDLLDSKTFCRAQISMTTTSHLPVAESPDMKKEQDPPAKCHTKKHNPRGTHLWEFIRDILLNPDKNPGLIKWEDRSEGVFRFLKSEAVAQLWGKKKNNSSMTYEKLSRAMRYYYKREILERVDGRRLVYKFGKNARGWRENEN
In short: as §1

ELK3 = biological target: T4, ELK3 (Homo sapiens, UniProt P41970 1-407)
T4 sequence: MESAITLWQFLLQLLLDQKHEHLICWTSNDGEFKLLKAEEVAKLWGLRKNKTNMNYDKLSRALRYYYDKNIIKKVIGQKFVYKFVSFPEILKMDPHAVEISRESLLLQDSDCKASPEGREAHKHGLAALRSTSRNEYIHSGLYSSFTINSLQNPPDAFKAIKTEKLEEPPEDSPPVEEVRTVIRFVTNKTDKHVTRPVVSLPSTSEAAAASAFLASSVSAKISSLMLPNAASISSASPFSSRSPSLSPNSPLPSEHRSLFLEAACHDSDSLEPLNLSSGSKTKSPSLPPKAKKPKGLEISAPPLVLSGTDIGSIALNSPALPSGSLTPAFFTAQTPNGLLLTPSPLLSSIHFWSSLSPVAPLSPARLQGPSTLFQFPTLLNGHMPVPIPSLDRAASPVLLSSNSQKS
In short: as §1

ETV5 = ETV5 (Homo sapiens, UniProt P41161 1-510)
ETV5, sequence (P41161 whole entry): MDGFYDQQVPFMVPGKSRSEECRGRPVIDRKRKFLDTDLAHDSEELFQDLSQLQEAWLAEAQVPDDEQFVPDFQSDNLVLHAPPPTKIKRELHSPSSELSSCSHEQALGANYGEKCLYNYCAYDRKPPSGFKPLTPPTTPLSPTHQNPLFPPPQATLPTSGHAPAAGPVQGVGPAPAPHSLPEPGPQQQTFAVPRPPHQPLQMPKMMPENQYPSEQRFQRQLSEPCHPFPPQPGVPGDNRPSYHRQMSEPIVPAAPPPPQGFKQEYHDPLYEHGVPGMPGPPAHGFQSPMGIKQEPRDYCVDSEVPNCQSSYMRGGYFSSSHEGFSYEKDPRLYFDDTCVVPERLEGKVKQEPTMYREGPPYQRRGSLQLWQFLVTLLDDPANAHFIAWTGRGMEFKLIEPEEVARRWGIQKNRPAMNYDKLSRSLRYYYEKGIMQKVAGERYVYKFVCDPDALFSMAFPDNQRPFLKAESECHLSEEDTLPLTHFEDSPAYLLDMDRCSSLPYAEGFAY
In short: as §1

SPIC = biological target: T5, SPIC (Homo sapiens, UniProt Q8N5J4 1-248)
T5 sequence: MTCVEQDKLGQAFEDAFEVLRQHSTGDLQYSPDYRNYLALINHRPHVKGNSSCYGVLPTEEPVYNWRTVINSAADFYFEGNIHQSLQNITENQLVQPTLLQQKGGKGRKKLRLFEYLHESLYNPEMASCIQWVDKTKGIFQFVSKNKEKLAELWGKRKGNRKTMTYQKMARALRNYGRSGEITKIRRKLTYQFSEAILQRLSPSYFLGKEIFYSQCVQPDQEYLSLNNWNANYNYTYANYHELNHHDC
In short: as §1

ERF = biological target: T6, ERF (Homo sapiens, UniProt P50548 1-548)
T6 sequence: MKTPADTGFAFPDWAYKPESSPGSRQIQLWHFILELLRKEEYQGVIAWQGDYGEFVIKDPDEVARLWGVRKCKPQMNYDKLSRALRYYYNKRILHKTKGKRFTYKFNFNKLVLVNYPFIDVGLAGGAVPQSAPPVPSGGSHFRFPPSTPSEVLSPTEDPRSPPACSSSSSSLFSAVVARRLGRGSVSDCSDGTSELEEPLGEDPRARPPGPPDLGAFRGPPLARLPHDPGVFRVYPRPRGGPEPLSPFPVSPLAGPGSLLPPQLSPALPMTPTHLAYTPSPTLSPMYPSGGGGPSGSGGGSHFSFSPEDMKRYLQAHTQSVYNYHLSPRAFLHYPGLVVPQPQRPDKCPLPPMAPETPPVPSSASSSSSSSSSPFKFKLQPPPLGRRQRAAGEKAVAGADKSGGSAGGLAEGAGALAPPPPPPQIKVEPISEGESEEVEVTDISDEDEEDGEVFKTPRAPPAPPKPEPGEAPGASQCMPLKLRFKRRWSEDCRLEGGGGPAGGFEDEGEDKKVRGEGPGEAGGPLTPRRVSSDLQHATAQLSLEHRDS
In short: as §1

ERG = biological target: T7, ERG (Homo sapiens, UniProt P11308 1-479)
T7 sequence: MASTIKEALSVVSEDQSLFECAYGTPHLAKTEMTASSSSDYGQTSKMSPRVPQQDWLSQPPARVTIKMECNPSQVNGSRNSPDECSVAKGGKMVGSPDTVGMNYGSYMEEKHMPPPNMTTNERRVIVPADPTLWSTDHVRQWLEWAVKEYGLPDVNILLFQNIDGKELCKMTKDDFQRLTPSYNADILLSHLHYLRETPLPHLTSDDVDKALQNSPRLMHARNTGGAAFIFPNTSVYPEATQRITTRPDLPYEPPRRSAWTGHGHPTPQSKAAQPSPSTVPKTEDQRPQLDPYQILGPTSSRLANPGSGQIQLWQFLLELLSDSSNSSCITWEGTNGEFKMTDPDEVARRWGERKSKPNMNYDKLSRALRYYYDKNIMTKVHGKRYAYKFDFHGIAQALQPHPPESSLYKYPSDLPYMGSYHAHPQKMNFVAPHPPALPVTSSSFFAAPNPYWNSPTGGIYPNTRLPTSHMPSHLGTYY
In short: as §1

ELF1 = ELF1 (Homo sapiens, UniProt P32519 1-619)
ELF1, sequence (P32519 whole entry): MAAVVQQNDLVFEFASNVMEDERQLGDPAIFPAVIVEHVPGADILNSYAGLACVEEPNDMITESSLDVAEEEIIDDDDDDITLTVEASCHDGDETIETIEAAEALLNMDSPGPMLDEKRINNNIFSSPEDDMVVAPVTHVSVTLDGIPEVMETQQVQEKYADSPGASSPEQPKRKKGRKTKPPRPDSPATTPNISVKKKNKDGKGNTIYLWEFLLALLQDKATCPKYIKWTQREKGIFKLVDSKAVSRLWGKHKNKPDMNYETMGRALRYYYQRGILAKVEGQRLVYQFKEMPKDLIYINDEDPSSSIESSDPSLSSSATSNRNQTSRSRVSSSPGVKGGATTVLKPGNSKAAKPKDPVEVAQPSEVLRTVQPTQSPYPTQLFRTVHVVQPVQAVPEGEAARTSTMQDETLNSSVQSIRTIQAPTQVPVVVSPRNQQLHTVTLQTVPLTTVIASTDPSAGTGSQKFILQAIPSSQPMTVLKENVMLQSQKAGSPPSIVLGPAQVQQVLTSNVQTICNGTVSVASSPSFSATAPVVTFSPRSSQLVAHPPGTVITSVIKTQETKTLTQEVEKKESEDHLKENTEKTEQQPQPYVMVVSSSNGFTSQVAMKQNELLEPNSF
In short: as §1

SPI1 = SPI1 (Homo sapiens, UniProt P17947 1-270)
In short: as §1

ETS2 = biological target: T8, ETS2 (Homo sapiens, UniProt P15036 1-469)
T8 sequence: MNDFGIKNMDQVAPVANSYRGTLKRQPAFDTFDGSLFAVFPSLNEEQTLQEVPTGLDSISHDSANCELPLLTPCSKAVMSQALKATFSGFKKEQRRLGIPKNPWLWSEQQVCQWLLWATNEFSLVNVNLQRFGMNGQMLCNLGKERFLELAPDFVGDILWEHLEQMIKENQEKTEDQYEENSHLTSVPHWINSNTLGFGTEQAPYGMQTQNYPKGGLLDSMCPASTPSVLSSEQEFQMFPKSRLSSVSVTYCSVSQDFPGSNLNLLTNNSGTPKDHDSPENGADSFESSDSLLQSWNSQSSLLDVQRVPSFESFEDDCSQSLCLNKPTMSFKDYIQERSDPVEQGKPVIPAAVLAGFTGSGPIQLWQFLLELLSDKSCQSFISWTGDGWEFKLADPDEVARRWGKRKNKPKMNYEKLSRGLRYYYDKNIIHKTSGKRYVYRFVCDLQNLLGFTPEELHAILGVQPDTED
In short: as §1

ELF5 = biological target: T9, ELF5 (Homo sapiens, UniProt Q9UKW6-2 1-255)
T9 sequence: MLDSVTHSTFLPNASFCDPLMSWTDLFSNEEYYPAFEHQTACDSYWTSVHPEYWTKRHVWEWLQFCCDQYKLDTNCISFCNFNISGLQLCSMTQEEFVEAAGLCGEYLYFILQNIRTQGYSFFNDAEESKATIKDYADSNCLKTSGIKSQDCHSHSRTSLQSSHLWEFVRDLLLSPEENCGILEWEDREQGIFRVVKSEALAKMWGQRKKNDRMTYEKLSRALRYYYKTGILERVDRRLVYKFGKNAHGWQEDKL
In short: as §1

ETV3 = biological target: T10, ETV3 (Homo sapiens, UniProt P41162-2 1-143)
T10 sequence: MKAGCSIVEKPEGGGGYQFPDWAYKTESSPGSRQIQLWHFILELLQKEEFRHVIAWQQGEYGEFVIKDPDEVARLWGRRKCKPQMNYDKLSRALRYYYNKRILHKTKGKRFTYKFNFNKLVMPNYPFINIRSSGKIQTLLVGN
In short: as §1

ETV6 = ETV6 (Homo sapiens, UniProt P41212 1-452)
ETV6, sequence (P41212 whole entry): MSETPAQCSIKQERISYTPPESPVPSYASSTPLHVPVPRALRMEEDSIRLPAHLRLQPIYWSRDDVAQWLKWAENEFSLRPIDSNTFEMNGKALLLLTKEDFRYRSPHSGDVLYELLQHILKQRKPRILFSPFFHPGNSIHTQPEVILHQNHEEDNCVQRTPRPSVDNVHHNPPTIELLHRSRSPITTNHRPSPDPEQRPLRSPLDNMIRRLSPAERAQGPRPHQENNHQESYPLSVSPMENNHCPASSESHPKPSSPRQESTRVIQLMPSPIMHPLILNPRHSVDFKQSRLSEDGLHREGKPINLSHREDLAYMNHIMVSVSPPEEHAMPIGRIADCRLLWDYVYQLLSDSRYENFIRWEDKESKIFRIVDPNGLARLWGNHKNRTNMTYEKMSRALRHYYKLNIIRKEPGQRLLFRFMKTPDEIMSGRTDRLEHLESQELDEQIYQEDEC
In short: as §1

Sequence	binding signal (FLI1)	binding signal (GABPA)	binding signal (EHF)	binding signal (ELK3)	binding signal (ETV5)	binding signal (SPIC)	binding signal (ERF)	binding signal (ERG)	binding signal (ELF1)	binding signal (SPI1)	binding signal (ETS2)	binding signal (ELF5)	binding signal (ETV3)	binding signal (ETV6)
TGGGTA	1.04 fold enrichment (6-mer frequency, TF over GST control)	1.05 fold enrichment (6-mer frequency, TF over GST control)	1.01 fold enrichment (6-mer frequency, TF over GST control)	1.12 fold enrichment (6-mer frequency, TF over GST control)	1.02 fold enrichment (6-mer frequency, TF over GST control)	1.03 fold enrichment (6-mer frequency, TF over GST control)	1.14 fold enrichment (6-mer frequency, TF over GST control)	–	–	–	–	–	–	–
GGTTAT	1.07 fold enrichment (6-mer frequency, TF over GST control)	1.03 fold enrichment (6-mer frequency, TF over GST control)	1.03 fold enrichment (6-mer frequency, TF over GST control)	1.07 fold enrichment (6-mer frequency, TF over GST control)	1.09 fold enrichment (6-mer frequency, TF over GST control)	1.05 fold enrichment (6-mer frequency, TF over GST control)	–	1.04 fold enrichment (6-mer frequency, TF over GST control)	1.01 fold enrichment (6-mer frequency, TF over GST control)	1 fold enrichment (6-mer frequency, TF over GST control)	1.04 fold enrichment (6-mer frequency, TF over GST control)	1.1 fold enrichment (6-mer frequency, TF over GST control)	1.05 fold enrichment (6-mer frequency, TF over GST control)	1.03 fold enrichment (6-mer frequency, TF over GST control)
